From PubChem BioAssay
ALDH1A1 inh: inhibitors of human aldehyde dehydrogenase 1A1 | P00352 | Purified ALDH1A1, NADH fluorescence, propionaldehyde substrate | Potency, µM (titrated, usually from 75.3 µM), for inactives: at the highest dose activity, negative = inhibition, usual class: inhibitors | 220,000 tested, 7.3% active;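 also: potency is read from the fitted curve at half-maximal effect; plate controls were no enzyme wells and a reference inhibitor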
Target sequence (P00352 whole entry, looked up): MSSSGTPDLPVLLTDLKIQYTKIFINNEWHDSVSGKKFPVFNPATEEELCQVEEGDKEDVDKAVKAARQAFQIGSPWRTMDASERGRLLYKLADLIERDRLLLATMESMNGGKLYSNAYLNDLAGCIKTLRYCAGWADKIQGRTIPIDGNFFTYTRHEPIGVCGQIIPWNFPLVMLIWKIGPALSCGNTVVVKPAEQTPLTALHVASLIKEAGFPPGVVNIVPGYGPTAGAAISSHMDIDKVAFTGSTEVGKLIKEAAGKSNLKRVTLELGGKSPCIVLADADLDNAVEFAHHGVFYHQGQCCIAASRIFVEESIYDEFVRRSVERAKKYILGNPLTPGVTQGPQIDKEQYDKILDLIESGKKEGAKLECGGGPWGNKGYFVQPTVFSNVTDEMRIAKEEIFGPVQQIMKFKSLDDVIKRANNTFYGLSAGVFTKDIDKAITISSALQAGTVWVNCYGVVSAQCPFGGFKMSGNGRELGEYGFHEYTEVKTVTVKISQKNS
IMPase cell inh: membrane-permeable compound that blocks inositol monophosphatase; 120,000 tested, under 10 active; AID 901; P97697; inhibition (IP1 accumulation), % at 46.1 µM; CHO-M1 cells, IP1 accumulation, HTRF TR-FRET ratio; active = well fitted curve in the direction sought with a large enough effect in the signal ratio, not every such curve was filed as active; inconclusive = small, poorly fitted or top-dose-only effect, or a change in a side signal; inactive = no such curve, though single readings can be large or run the other way; the % refers to the signal ratio;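 also: cells stimulated with carbachol in lithium chloride buffer; plate controls were DMSO basal wells for no effect and reference inhibitor wells for full effect; higher means more IMPase inhibition seen as more IP1 and lower FRET ratio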
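Seeded CHO-M1 cells were dosed with compound at up to 46 uM, stimulated with carbachol for 30 min, then lysed in IP-One detection reagents. Higher IP1 lowers the TR-FRET signal.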
HPGD inh: inhibitors of human 15-hydroxyprostaglandin dehydrogenase (HPGD) | P15428 | purified HPGD, NADH fluorescence kinetic, PGE2 substrate | Potency, µM, for inactives: top-dose activity change, negative = inhibition, actives largely listed as inhibitors | 150,000 tested, 4.3% active | AID 894; also: potency is read from the fitted curve at half-maximal effect
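NADH formation kinetics: reaction with 30 uM PGE2 and 1 mM NAD+ (final), 20 nM enzyme, Tris-HCl pH 8 with Tween 20, after 15 min compound preincubation at room temperature. Fluorescence change, last versus first of five reads.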
* hit, by the source's call; [ ] = another dose, or the depositor's remark. Most compounds without a hit are left out; they make up all but 9% or so of the library. Unless noted, calls follow the shape of the dose curve; as a rule, active = well fitted inhibition curve with a large enough effect (not every such curve was filed as active); inconclusive = small, poorly fitted or top-dose-only effect, or another doubt; inactive = no such curve, though single readings can be large or run the other way. Unless noted, % is scaled to controls: 0 for no effect and ±100 for the full control effect.

CC(C)CNC(=O)C1CCN(Cc2ccc(OCc3ccccc3)cc2)CC1 was read as ALDH1A1 inh 3% and HPGD inh 1%.
Cc1ccc(S(=O)(=O)NCC(=O)OC(C)C(=O)Nc2ncc(Cl)cc2Cl)cc1 (centres undefined) was read as ALDH1A1 inh -7%, IMPase cell inh 16 and HPGD inh -11%.
Screening CC(C)C(=O)N1CCN(c2ccc(NC(=O)COc3ccccc3[N+](=O)[O-])cc2)CC1 returned ALDH1A1 inh 1%.
`O=c1[nH]ncc(N/N=C\c2cccs2)c1Cl` gave ALDH1A1 inh 0%.
CC(=O)c1c(C)oc2ccc(O)c(CN3CCOCC3)c12 was read as ALDH1A1 inh -12%, IMPase cell inh 8 and HPGD inh -10%.
Screening CCc1cc(C(=O)N2CCCC(CNS(=O)(=O)c3cccs3)C2)n(C)n1 (centres undefined) returned ALDH1A1 inh 5µM*.
For O=C(NC(=S)Nc1ccc(N2CCOCC2)c(Cl)c1)c1cncc(Br)c1 the results were ALDH1A1 inh 7.9µM* and HPGD inh 22µM*.
For COc1ccc(Cl)cc1NC(=O)CSc1nc(-c2ccco2)cc(C(F)(F)F)n1 the results were IMPase cell inh 3.
Screening COc1cccc(/C=C(/C#N)c2ccc(F)cc2)c1OCc1cccc(C(=O)O)c1 returned ALDH1A1 inh 13µM* and HPGD inh inconclusive.
For Cc1ccc(Cn2c(SCCN3CCOCC3)nc3c2c(=O)n(C)c(=O)n3C)cc1 the results were ALDH1A1 inh -1% and IMPase cell inh 6.
CCn1nc(C)c(C2C(C#N)=C(N)OC3=C2C(=O)CC(C)(C)C3)c1C (centres undefined) was read as ALDH1A1 inh 2% and HPGD inh -6%.
`O=C(CSCc1c(Cl)cccc1Cl)NN=C1CCCC1` gave ALDH1A1 inh 1.6µM*.
`O=C(Nc1ccccc1)N1CCc2scc[n+]2-c2ccccc21` gave ALDH1A1 inh inconclusive and HPGD inh -8%.
For CCc1ccc2c(c1)C(NC(C)=O)C(=O)N2CC (centres undefined) the results were ALDH1A1 inh 22µM*, IMPase cell inh 13 and HPGD inh -12%.
`Cc1cc(-c2nnc(CCC(=O)N(C)Cc3cccc4ccccc34)o2)no1` gave ALDH1A1 inh 14%.
`COc1ccccc1C(=O)Nc1ccc(Br)cc1C` gave ALDH1A1 inh -14%.
For Nc1nccs1 the results were ALDH1A1 inh -4% and HPGD inh -5%.
`C=CCn1c(CC#N)nnc1N1CCOCC1` gave ALDH1A1 inh 8.9µM*, IMPase cell inh 3 and HPGD inh -4%.
Cc1ccc(/C=[N+](\[O-])c2ccc(N(C)C)cc2)c2nsnc12 was read as ALDH1A1 inh 1.1µM*.
Screening O=C(NCC1CCN(S(=O)(=O)c2ccccc2)CC1)Nc1ccccc1 returned ALDH1A1 inh 28µM*.
For CCc1c(C)nn(C(=O)/C(C#N)=C\N(C)C)c1C the results were ALDH1A1 inh 6%.
`O=C(CSc1nc2ccccc2c(=O)n1-c1ccccc1)NCc1ccco1` gave ALDH1A1 inh 4.5µM*, IMPase cell inh 15 and HPGD inh -25%.
Screening COc1cc(C#N)ccc1OCC(=O)Nc1cccc(S(=O)(=O)N2CCCC2)c1 returned ALDH1A1 inh 13µM*.
`CS(=O)(=O)N(CC(=O)N1CCc2ccccc2C1)Cc1ccc(Cl)cc1` gave ALDH1A1 inh inconclusive, IMPase cell inh 7 and HPGD inh -11%.
`COCCNCCOc1ccc(C)cc1[N+](=O)[O-]` gave ALDH1A1 inh -93%.
CC1CCN(CCOc2cccc(Br)c2)CC1 was read as ALDH1A1 inh -4% and HPGD inh -5%.
For Cc1cc[n+]2cc(-c3cccc([N+](=O)[O-])c3)c(-c3cccc([N+](=O)[O-])c3)cc2c1 the results were ALDH1A1 inh inconclusive and HPGD inh 0%.
CCOC(=O)C1C(=O)CC(C)(O)C(C(=O)OCC)C1c1ccc(OC)cc1 (centres undefined) was read as ALDH1A1 inh 6%, IMPase cell inh -6 and HPGD inh -7%.
For COc1ccccc1C1NC=C([N+](=O)[O-])C=C1[N+](=O)[O-] (centres undefined) the results were ALDH1A1 inh 8.9µM* and HPGD inh 3.5µM*.
Screening N#CC1=C(N)OC2=C(C(=O)CCC2)C12CCN(C(=O)OCc1ccccc1)CC2 returned ALDH1A1 inh inconclusive, IMPase cell inh -3 and HPGD inh -24%.
`Cc1ccc(N/C(C(Cl)=C(Cl)Cl)=C(/Cl)[N+](=O)[O-])c(C)c1` gave ALDH1A1 inh 3.5µM* and HPGD inh -24%.
Screening COc1ccccc1N1CCN(Cc2nc(-c3ccc(F)cc3)oc2C)CC1 returned ALDH1A1 inh 0.4µM*.
